# The supplement of paper PMC13380429
# Values without a mark were called inactive.
# Test system: Vero E6 infected with SARS-CoV-2
# Test: inhibition of SARS-CoV-2 cytopathic effect; higher = more antiviral protection, active = above 15
# Conditions: 48 h
Compound,inhibition of SARS-CoV-2 cytopathic effect (1 nM) [%],inhibition of SARS-CoV-2 cytopathic effect (8.33 nM) [%],inhibition of SARS-CoV-2 cytopathic effect (100 nM) [%],inhibition of SARS-CoV-2 cytopathic effect (833.33 nM) [%],inhibition of SARS-CoV-2 cytopathic effect (10000 nM)
Clc1ccc(C2(c3ccc(-c4cn[nH]c4)cc3)CCNCC2)cc1,1.57,-1.08,1.96,-6.2,-7.71%
CNC(=O)CN1CCC(Oc2cc3c(Nc4cccc(Cl)c4F)ncnc3cc2OC)CC1,-0.01,0.66,-6.91,-7.8,-13.6%
O=C(/C=C/N1C[C@H]2C[C@@H]1CN2c1ccccn1)c1ccccc1O,-0.57,-1.55,-0.95,-5.12,-2.56%
CCOC(=O)[C@H](CCc1ccccc1)N[C@H]1CS[C@H](c2cccs2)CN(CC(=O)O)C1=O [temocapril],-2.77,-0.7,1.38,-0.25,-3.19%
NC(=O)c1cnc2[nH]ccc2c1N[C@@H]1[C@@H]2CC3C[C@H]1C[C@@](O)(C3)C2,-1.55,-1.31,-1.46,-0.12,-1.65%
CC(C)(C)c1cc(C=C(C#N)C#N)cc(C(C)(C)C)c1O [tyrphostin-A9],1.9,1.44,4.1,8.55,6.42%
CCOc1ccc2ccccc2c1C(=O)N[C@@H]1C(=O)N2[C@@H]1SC(C)(C)[C@@H]2C(=O)O [nafcillin],-2.44,1.27,-1.26,-1.73,-0.95%
Cc1cc(C)c(N)c(C#Cc2cccc(F)c2)n1,1.69,-1.37,0.6,3.1,1.98%
CC(CNC(=O)c1cccnc1)NC(=O)c1cccnc1 (stereo not given) [nicaraven],0.7,-0.11,-1.71,0.88,-0.45%
C(#Cc1nc2ncccc2nc1OCCN1CCCC1)c1ccccc1,-1.59,-0.87,-1.72,7.05,15.8% (active)
Clc1cccc(-c2nnnn2Cc2cccnc2)c1Cl,-1.94,-0.7,0.71,-2.59,-3.45%
CN1C/C=C/CCOc2cccc(c2)-c2ccnc(n2)Nc2cccc(c2)C1,5.51,0.11,0.3,-10.7,-9.98%
COc1ccc2cc(C(C)C(=O)Oc3ccc(C(N)=S)cc3)ccc2c1 (stereo not given),-0.75,0.03,-0.37,0.55,4.55%
COc1cc(Cc2cnc(N)nc2N)cc(OC)c1OC [trimethoprim],-0.11,0.21,-0.75,2.08,2.04%
N#C/C(=C\c1ccc(O)c(O)c1)C(=O)OCCc1cccs1,1.43,1.78,7.36,-1.53,1.2%
COc1cc2c(cc1OC)[C@@]13CCN4CC5=CCO[C@H]6CC(=O)N2[C@H]1[C@H]6[C@H]5C[C@H]43 [brucine],7.12,1.25,3.51,2.71,0.47%
C=C(CC)C(=O)c1ccc(OCC(=O)O)c(Cl)c1Cl [etacrynic-acid],1.1,2.25,2.32,4.17,-6.97%
COc1ccc(C(C)=O)c(O)c1 [paeonol],1.08,1.99,2.76,0.69,-4.98%
O=C(O)c1ccc(S(=O)(=O)N(Cc2ccc(OC(F)(F)F)cc2)c2ncc(C(F)(F)F)cc2Cl)cc1,1.52,-0.05,1.73,1.99,4.63%
